Assay results from PubChem BioAssay (EPA / NIEHS).
Inconclusive results are not listed. Activity calls are given as the source filed them. Rule for the calls: active = hit-call score of the fitted dose curve at least 0.9, where 1 is the maximum; inconclusive = response in the unintended direction; inactive = score below 0.9.

Target: Bile acid receptor (Homo sapiens) (UniProt Q96RI1)
Assay: OT_FXR_FXRSRC1_1440: Odyssey Thera (OT) 24-hour HEK293T Protein-Complementation Assay for Farnesoid X receptor/SRC-1 Co-activator (AID 2283384)
Protocol: OT_FXR_FXRSRC1_1440 is a cell-based assay that uses HEK293T, a human kidney cell line, with measurements taken at 24 hours after chemical dosing in a 384-well plate.OT_FXR_FXRSRC1_1440 is one of one assay component(s) measured or calculated from the OT_FXR_FXRSRC1_1440 assay. It is designed to make measurements of protein fragment complementation, a form of binding reporter, as detected with fluorescence intensity signals by Protein-fragment Complementation technology.Data from the assay component OT_FXR_FXRSRC1_1440 was analyzed into 1 assay endpoint. This assay endpoint, OT_FXR_FXRSRC1_1440, was analyzed in the positive analysis fitting direction relative to DMSO as the negative control and baseline of activity. Using a type of binding reporter, measures of receptor for gain-of-signal activity can be used to understand the binding at the pathway-level as they relate to the gene NR1H4. Furthermore, this assay endpoint can be referred to as a primary readout, because the performed assay has only produced 1 assay endpoint. To generalize the intended target to other relatable targets, this assay endpoint is annotated to the nuclear receptor intended target family, where the subfamily is non-steroidal.
Protein-fragment complementation assay, or PCA, is a method for the identification and quantification of protein-protein interactions. In the PCA, the proteins of interest ("bait" and "prey") are each covalently linked to fragments of a third protein (e.g. DHFR, which acts as a "reporter"). Interaction between the bait and the prey proteins brings the fragments of the reporter protein in close proximity to allow them to form a functional reporter protein whose activity can be measured.

Chain of Bile acid receptor (Homo sapiens) (Q96RI1 whole entry, looked up): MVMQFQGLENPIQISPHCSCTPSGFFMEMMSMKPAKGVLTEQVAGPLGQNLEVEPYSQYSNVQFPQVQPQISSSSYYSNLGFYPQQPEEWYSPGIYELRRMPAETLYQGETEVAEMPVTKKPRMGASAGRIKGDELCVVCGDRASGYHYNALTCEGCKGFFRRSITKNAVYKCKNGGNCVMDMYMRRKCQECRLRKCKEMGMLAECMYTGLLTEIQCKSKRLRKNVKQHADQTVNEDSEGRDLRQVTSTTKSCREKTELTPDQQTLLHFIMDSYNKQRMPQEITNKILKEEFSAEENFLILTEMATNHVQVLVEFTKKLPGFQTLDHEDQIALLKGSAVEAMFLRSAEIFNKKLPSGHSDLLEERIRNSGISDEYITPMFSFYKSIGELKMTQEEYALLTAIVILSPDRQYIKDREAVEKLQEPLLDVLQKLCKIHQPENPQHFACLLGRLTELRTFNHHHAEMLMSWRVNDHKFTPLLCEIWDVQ

Compound	outcome	AC50
CNC(=S)NC	inactive	
C(=C(c1ccccc1)c1ccccc1)c1ccccc1		76.8 µM (active)
CC(CCl)OP(=O)(OC(C)CCl)OC(C)CCl (stereo not given)	inactive	
[Co]	inactive	
CCCCC(CC)COP(=O)(O)OCC(CC)CCCC (stereo not given)		71.8 µM (active)
CN(C)Cc1ccccc1O	inactive	
O=S(=O)(O)c1ccc2ccccc2c1	inactive	
CCCCCCC(C)OC(=O)CCCCC(=O)OC(C)CCCCCC (stereo not given)	inactive	
c1ccc(B(c2ccccc2)c2ccccc2)cc1	inactive	
CCCCCCOC(=O)c1ccccc1O	inactive	
COC(=O)C1CCC(C(=O)OC)CC1 (stereo not given)	inactive	
O=C(OCCOCCOCCOC(=O)c1ccccc1)c1ccccc1	inactive	
C#C[C@]1(O)CC[C@H]2[C@@H]3CCc4cc(OC)ccc4[C@H]3CC[C@@]21C		46.8 µM (active)
CCCCOc1ccc(N)cc1		36.9 µM (active)
CC(C)OC(=O)c1ccccc1C(=O)OC(C)C	inactive	
